# Laboratory results taken from PubChem BioAssay.
# The source made the active and inactive calls.
# Columns and labels:
# [1] = test system: Plasmodium falciparum Sir2 (PF13_0152, Sir2A); experiment: pfSir2 binders on small-molecule microarrays, primary screen, biochemical, small-molecule microarray, 635 nm fluorescence (AID 1098); conditions: small-molecule microarray binding, fluorescence 635 nm; higher = more signal;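 also: score merges spot fluorescence intensity with its signal-to-noise ratio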
# [2] = small-molecule microarray binders of probe aDKK1, primary screen, biochemical, biotinylated probe, 635/667 nm fluorescence (AID 1099); conditions: higher = more signal;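 also: score merges 667nm spot fluorescence with signal to noise across triplicate slides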
# [3] = small-molecule microarray binders of probe aCHRDL2, primary screen, biochemical, biotinylated probe, 635/667 nm fluorescence (AID 1100); conditions: higher = more signal
# [4] = splicing luciferase reporter signal modulators, primary screen, spliceosome inhibition project, cell-based, HEK293, splice +/- reporter (AID 1101); conditions: luminescence, 24 h, higher = more signal, called active from +8 up or from −8 down;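 also: HEK293 cells carrying a splicing-competent luciferase reporter gene; test concentration not given here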
# [5] = target: Fibroblast growth factor 10 (Homo sapiens) (UniProt O15520); experiment: FGF10 binders on small-molecule microarrays, primary screen, biochemical, small-molecule microarray, 635 nm fluorescence (AID 1102); conditions: FGF10 binding, fluorescence 635 nm, higher = more signal
# [6] = test system: glycogen synthase kinase-3 (GSK3A per assay name; protocol says GSK3B); experiment: GSK3 binders on small-molecule microarrays, primary screen, biochemical, small-molecule microarray, 635 nm fluorescence, GSK3A (AID 1103); conditions: small-molecule microarray binding, fluorescence 635 nm; higher = more signal; also: the record names both GSK3A and GSK3B
# [7] = target: Epidermal growth factor receptor (Homo sapiens) (UniProt P00533); experiment: EGFR binders on small-molecule microarrays, primary screen, biochemical, small-molecule microarray, 635 nm fluorescence (AID 1104); conditions: EGFR binding, higher = more signal;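 also: score merges 667 nm emission intensity with spot signal to noise over triplicate slides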
# [8] = target: Follistatin-related protein 3 (Homo sapiens) (UniProt O95633); experiment: FSTL3 binders on small-molecule microarrays, primary screen, biochemical, small-molecule microarray, 635 nm fluorescence (AID 1105); conditions: FSTL3 binding, higher = more signal;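 also: score merges emission near 667 nm and signal to noise per printed spot across three slides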
# [9] = target: Dickkopf-related protein 1 (Homo sapiens) (UniProt O94907); experiment: DKK1 binders on small-molecule microarrays, primary screen, biochemical, small-molecule microarray, 635 nm fluorescence scan (AID 1106); conditions: DKK1 binding, higher = more signal;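 also: score merges emission near 667 nm with signal to noise over three replicate slides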
# [10] = test system: Inhibin beta A chain (activin A); experiment: INHBA (activin A) binders on microarrays, primary screen, biochemical, small-molecule microarray, 635 nm fluorescence scan (AID 1107); conditions: small-molecule microarray binding, higher = more signal;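 also: mouse activin A protein probed at 4.33 µg/mL on printed slides; score merges bound-protein fluorescence near 667 nm with spot signal-to-noise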
# [11] = test system: Human papillomavirus type 1a protein E7 (residues 44-93); experiment: HPV1a E7 fragment binders on microarrays, primary screen, biochemical, small-molecule microarray, residues 44-93, 635 nm fluorescence (AID 1108); conditions: small-molecule microarray binding, fluorescence 635 nm; higher = more signal;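 also: E7 fragment applied at 1 µg/mL in TBST for 1 h at 4 C; score combines spot fluorescence with its signal to noise ratio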
# [12] = modulators of HCV replicon luciferase signal, primary screen, HCV replication inhibitor project, Huh7 cells, luciferase reporter (AID 1109); conditions: 48 h, higher = more signal;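 also: huh7 hepatoma cells harbouring a luciferase neomycin HCV replicon reporter; luciferase luminescence as measure of HCV replicon replication; test concentration not given here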
# [13] = target: Left-right determination factor 2 (Homo sapiens) (UniProt O00292); experiment: LEFTY2 binders on small-molecule microarrays, primary screen, biochemical, small-molecule microarray, 635 nm fluorescence scan (AID 1110); conditions: LEFTY2 binding, higher = more signal
# [14] = target: Calmodulin-1 (Homo sapiens) (UniProt P0DP23); experiment: CALM1 binders on microarrays, EGTA buffer, profiling panel, biochemical, small-molecule microarray, Cy5-labelled CALM1 (AID 1111); conditions: Cy5-CALM1 binding fluorescence, higher = more signal;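 also: labelled calmodulin applied in Tris saline Tween buffer holding calcium plus EGTA and DTT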
# [15] = target: Calmodulin-1 (Homo sapiens) (UniProt P0DP23); experiment: calcium-bound CALM1 binders on microarrays, profiling panel, artefact control for SMM control-protein annotation, biochemical, small-molecule microarray, Cy5-labelled CALM1, plus calcium (AID 1112); conditions: Cy5-CALM1 binding fluorescence, higher = more signal;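 also: score merges spot fluorescence with signal to noise from triplicate slides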
# [16] = small-molecule microarray binders of probe aWnt5a, primary screen, biochemical, biotinylated probe, 635/667 nm fluorescence (AID 1113); conditions: higher = more signal;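 also: score merges 667 nm fluorescence intensity with signal-to-noise per printed feature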
# [17] = small-molecule microarray binders of probe aShh, primary screen, biochemical, biotinylated probe, 635/667 nm fluorescence (AID 1114); conditions: higher = more signal;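 also: probe is biotin-labelled aShh protein from a stem cell growth factor screen; measures binding of labelled protein to compounds printed on the slide; score merges feature fluorescence at 667 nm with signal-to-noise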
# [18] = small-molecule microarray binders of probe aNog, primary screen, biochemical, biotinylated probe, 635/667 nm fluorescence (AID 1115); conditions: higher = more signal;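 also: probe is biotinylated aNog protein used at 0.15 µg/mL for 1 h at 4 C; z-score combines 667 nm fluorescence of each spot with its signal to noise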
# [19] = target: Torsin-1A-interacting protein 1 (Homo sapiens) (UniProt Q5JTV8); experiment: LAP1 binders from COS7 cell lysate, primary screen, small-molecule microarray, 635/667 nm fluorescence (AID 1116); conditions: COS7-hLAP1 lysate binding, 635 nm fluorescence, higher = more signal
# [20] = target: Alpha-bungarotoxin (Bungarus multicinctus) (UniProt P60615); experiment: alpha-bungarotoxin binders on microarray, profiling panel, artefact control for SMM control protein annotation, biochemical, small-molecule microarray, Alexa647 label, 635/667 nm fluorescence (AID 1117); conditions: alpha-BTX-A647 binding fluorescence, higher = more signal
# Sequence of Alpha-bungarotoxin (Bungarus multicinctus) (P60615 whole entry, looked up): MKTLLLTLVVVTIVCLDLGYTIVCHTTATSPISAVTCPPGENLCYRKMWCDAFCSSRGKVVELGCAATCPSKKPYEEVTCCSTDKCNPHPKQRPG
# Sequence of Epidermal growth factor receptor (Homo sapiens) (P00533 whole entry, looked up): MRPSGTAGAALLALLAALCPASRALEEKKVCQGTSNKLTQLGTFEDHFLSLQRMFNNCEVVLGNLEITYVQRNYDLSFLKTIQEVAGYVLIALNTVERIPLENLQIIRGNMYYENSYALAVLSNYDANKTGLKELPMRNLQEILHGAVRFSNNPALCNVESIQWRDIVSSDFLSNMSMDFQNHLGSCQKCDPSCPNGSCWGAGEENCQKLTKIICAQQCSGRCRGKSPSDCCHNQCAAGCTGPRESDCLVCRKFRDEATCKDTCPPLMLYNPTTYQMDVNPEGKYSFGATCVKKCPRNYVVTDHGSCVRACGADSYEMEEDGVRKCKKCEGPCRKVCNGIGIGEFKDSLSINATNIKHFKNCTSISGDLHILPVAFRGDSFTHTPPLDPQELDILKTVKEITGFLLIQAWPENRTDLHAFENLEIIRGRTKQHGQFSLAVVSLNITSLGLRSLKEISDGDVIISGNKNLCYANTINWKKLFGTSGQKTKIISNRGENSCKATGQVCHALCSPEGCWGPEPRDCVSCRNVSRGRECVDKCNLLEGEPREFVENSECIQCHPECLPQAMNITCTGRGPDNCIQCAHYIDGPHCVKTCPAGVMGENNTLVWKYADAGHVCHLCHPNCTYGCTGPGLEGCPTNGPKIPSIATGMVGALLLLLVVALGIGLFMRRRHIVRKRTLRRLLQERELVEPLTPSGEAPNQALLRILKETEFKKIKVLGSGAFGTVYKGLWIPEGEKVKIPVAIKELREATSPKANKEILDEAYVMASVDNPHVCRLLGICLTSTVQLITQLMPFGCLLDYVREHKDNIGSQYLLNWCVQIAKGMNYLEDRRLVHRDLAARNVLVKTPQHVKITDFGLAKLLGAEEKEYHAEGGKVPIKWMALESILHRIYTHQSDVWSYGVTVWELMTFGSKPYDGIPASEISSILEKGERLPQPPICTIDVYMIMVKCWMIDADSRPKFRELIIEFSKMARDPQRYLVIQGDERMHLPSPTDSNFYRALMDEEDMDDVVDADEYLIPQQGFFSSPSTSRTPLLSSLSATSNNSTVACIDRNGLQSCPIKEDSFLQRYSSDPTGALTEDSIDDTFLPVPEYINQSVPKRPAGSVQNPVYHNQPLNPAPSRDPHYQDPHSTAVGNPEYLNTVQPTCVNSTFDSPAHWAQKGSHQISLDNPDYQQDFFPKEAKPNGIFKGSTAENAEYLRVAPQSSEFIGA
# Sequence of Torsin-1A-interacting protein 1 (Homo sapiens) (Q5JTV8 whole entry, looked up): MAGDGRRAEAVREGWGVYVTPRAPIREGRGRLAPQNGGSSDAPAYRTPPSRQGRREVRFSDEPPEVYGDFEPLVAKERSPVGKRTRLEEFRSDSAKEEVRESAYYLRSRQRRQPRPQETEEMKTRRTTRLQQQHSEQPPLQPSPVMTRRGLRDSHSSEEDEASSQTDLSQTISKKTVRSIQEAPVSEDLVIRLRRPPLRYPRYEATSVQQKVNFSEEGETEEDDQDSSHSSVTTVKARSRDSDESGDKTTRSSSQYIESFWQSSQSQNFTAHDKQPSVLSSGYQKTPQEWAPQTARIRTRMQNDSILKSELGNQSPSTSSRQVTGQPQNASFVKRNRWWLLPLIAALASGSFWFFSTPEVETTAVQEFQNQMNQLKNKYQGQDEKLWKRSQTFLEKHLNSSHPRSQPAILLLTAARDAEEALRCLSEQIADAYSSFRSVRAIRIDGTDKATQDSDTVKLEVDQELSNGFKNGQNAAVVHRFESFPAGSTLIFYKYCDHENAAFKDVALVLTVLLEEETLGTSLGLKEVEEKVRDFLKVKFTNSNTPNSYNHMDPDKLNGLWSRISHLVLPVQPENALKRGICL
# Sequence of Follistatin-related protein 3 (Homo sapiens) (O95633 whole entry, looked up): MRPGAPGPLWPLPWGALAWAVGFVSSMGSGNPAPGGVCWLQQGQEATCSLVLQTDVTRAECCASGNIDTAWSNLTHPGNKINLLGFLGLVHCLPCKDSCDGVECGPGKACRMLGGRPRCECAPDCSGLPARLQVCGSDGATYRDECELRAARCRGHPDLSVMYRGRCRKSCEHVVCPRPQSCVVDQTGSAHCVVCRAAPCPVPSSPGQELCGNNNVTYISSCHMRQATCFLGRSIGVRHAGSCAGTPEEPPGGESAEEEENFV
# Sequence of Fibroblast growth factor 10 (Homo sapiens) (O15520 whole entry, looked up): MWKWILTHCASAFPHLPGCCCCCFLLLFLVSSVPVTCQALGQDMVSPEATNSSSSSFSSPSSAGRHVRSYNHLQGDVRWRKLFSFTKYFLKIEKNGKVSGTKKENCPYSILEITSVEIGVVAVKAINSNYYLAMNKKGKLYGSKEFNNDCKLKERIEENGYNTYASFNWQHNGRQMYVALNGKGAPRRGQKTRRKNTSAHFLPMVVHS
# Sequence of Left-right determination factor 2 (Homo sapiens) (O00292 whole entry, looked up): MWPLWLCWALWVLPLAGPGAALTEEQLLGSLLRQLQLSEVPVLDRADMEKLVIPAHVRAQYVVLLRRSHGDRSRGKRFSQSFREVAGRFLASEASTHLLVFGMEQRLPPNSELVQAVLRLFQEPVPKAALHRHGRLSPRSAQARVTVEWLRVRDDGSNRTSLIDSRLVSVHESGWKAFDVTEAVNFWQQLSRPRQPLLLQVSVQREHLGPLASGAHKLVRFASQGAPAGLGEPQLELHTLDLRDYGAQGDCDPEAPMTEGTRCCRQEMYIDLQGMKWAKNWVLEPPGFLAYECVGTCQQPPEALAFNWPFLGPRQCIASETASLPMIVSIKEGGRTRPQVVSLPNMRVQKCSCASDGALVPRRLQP
# Sequence of Dickkopf-related protein 1 (Homo sapiens) (O94907 whole entry, looked up): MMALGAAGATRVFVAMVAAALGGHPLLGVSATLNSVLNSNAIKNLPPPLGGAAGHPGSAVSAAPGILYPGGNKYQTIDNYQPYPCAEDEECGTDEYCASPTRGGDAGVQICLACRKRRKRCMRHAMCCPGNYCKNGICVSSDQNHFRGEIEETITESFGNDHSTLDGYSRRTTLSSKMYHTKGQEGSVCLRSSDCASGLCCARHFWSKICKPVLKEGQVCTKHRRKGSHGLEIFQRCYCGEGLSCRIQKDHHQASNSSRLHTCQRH
Compound,composite z-score [1],composite z-score [2],composite z-score [3],z-score [4],composite z-score [5],composite z-score [6],composite z-score [7],composite z-score [8],composite z-score [9],composite z-score [10],composite z-score [11],z-score [12],composite z-score [13],composite z-score [14],composite z-score [15],composite z-score [16],composite z-score [17],composite z-score [18],composite z-score [19],composite z-score [20]
COCC(=C=CC[C@@H](O)c1ccc(OCCO)cc1)CCO,1.67,-0.0695,-0.113,1.12 (inactive),1.27,-0.155,-0.265,0.409,0.299,0.892,0.862,-0.766,-0.144,-0.0954,-0.102,-0.0643,0.0639,-0.197,0.506,0.0305
[N-]=[N+]=NC[C@H](Cc1ccccc1)NC(=O)c1ccccc1,-0.554,-0.124,-0.414,-0.0894 (inactive),-0.0183,-0.089,0.0214,-0.394,0.0359,0.382,-0.778,2.25,-0.0257,-0.334,-0.203,-0.0269,-0.0146,-0.293,0.363,0.0961
C=C[C@@H](C)[C@H](O)c1ccc(OCCO)cc1,-0.112,-0.234,0.825,-0.474 (inactive),-1.57,-1.25,-2.14,-1.71,-1.5,-1.57,-0.355,0.27,-2.31,-0.912,0.521,-0.262,-0.289,-0.446,-0.73,-1.16
C=CCNC(=O)[C@@H]1[C@H]2C(=O)O[C@H](c3ccccc3)[C@H](c3ccccc3)N2[C@H](c2ccc(OCCO)cc2)[C@@]12C(=O)N(C(=O)OCCOC)c1ccc(C#CCCO)cc12,1.12,-0.0139,0.171,-1.53 (inactive),0.637,1.28,0.635,1.24,0.646,0.63,1.33,-0.459,0.909,0.88,-0.381,0.0229,-0.0769,-0.519,0.262,1.35
CN(C)CCCCNC(=O)[C@H]1C[C@H]2C(=O)N[C@@H](CCCC[N+](C)(C)C)C(=O)N2[C@H]1c1ccc(O)cc1,1.26,-0.209,-0.328,-1.48 (inactive),-0.937,-0.55,-0.327,-0.205,0.357,0.0643,-1.55,-0.027,-0.0658,-0.0691,-0.441,-0.208,-0.2,-0.253,-0.511,0.15
CCOC(=O)C1=CC[C@@H](c2ccccc2)N(S(=O)(=O)c2ccc(C)cc2)[C@H]1C=Cc1ccccc1,1.66,0.37,1.03,0.151 (inactive),0.322,0.193,-0.647,-0.745,-0.548,0.58,0.261,-1.83,-0.481,0.401,-0.401,0.127,-0.13,-0.5,0.381,0.621
C#C[C@@H](CC)O[Si](C#CCCCC#N)(C(C)C)C(C)C,0.329,0.155,-0.0862,-0.196 (inactive),-0.232,-0.021,-0.405,-0.669,-0.277,0.573,0.294,-0.923,0.0737,-0.442,-0.104,-0.139,0.0483,-0.121,0.372,-0.275
CC(C)[Si]1(C(C)C)OCc2cc(-c3ccc(-c4ccc(Cl)c(Cl)c4)o3)nc(CCc3ccccc3)c21,0.508,-0.0914,-0.17,-2.1 (inactive),0.187,-0.181,-0.833,0.169,0.32,0.536,-0.655,-0.826,0.198,-0.307,0.688,-0.054,-0.601,0.428,-0.395,-0.327
CCc1cccc(NC(=O)O[C@H]2[C@H](OC(=O)Nc3ccccc3)[C@H](OC(=O)Nc3ccccc3)[C@@H](OC)O[C@@H]2CO)c1,1.41,0.22,0.55,-0.376 (inactive),1.51,1.24,-0.0045,0.833,-0.186,0.444,1.44,-3.86,0.0274,1.26,-0.101,-0.0006,0.23,1.11,1.03,0.0456
COC(=O)[C@@]1(Cc2ccccc2CN=[N+]=[N-])N=C(c2ccc(OCCCO)cc2)O[C@H]1c1ccccc1,1.13,0.789,0.966,0.31 (inactive),-0.438,-0.0487,-0.0819,-0.153,-0.459,1.13,0.155,-3.09,-0.59,-0.426,0.161,0.0101,-0.0375,1.48,1.42,0.779
COCCCNC(=O)[C@@]1(c2ccc([N+](=O)[O-])cc2)CC(=O)N(CC23CC4CC(CC(C4)C2)C3)[C@@H]1c1ccc(CO)cc1I,1.02,0.541,0.847,3.68 (inactive),-0.0432,-0.115,-0.392,-0.36,-0.15,0.126,0.952,-3.15,-0.381,0.425,0.729,-0.104,0.337,0.536,0.157,1.22
